Assay results taken from PubChem BioAssay.
Values joined by “and” are separate entries in the source; they are usually repeats but may differ in a detail not shown here. Identical values can stand only once. Active and inactive are the calls of the source.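 How the source made its calls, unless noted: active means normalized viability below 100% at a tested concentration; inactive means the rest.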

Experiments:
[1] = stimulators of nuclear beta-catenin in C2C12, primary screen, imaging, WNT3A-conditioned medium, mouse C2C12, NPC library (AID 1117326; in the data active means nuclear beta-catenin stimulation mostly above about 4.2%, no sharp cut-off; inactive means mostly below about 10%); details: stronger effect = higher value
[2] = growth inhibition of GSK3B-pretreated HCT116 cells – cell-based, CellTiter-Glo, 0.2 to 20 µM (AID 1117336;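 active means compounds lowering colon cancer cell viability after pretreatment blocking the GSK3B kinase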); details: HCT116 viability after GSK3B inhibitor, at 20 µM, stronger effect = higher value
[3] = HCT116 colon cancer cell growth inhibition, primary screen, CellTiter-Glo luminescence, NPC library (AID 1117342;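 active means compounds that lower survival of HCT116 colon cancer cells in the luminescence readout, no numeric limit stated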); details: at 20 µM (top of the series)
[4] = CellTiter-Glo luminescent readout of SW480 viability loss, NPC library primary (AID 1117343;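 active means compounds that lower viability of the colon cancer cells in the luminescence readout, with no numeric limit stated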); details: CellTiter-Glo luminescence; at 20 µM (top of the series) unless noted
[5] = decreased DLD-1 cellular survival, CellTiter-Glo luminescent readout, NPC compound collection, primary HTS (AID 1117346;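 active means compounds that lower survival of DLD-1 colon cancer cells in the luminescence readout, no cutoff given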); details: DLD-1 viability, CellTiter-Glo luminescence; at 20 µM (top of the series)
[6] = sensitizers of A549 cells to miR-34 induction, primary screen, imaging, A549 dox-inducible miR-34, nuclei and caspase counts (AID 1347080;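 active means compounds whose cell count with miR-34 switched on is under 0.7 times the count with it off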); details: A549 miR-34 inducible, Hoechst nuclei count, 48 h
[7] = survival rescue of mitochondrial mutant cells in low glucose, primary screen, MELAS cybrids, Rieske KO mouse fibroblasts, CellTiter-Glo (AID 1508586;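 active means mean z-score across replicates of 1.96 or higher in either the MELAS or the Rieske mutant cell line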;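 further: z relative to plate mean and SD of compound and empty wells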)
[8] = ovarian cancer cell viability with rucaparib, profiling panel, oncology-focused library, rucaparib conditional (AID 1508598); details: patient-derived ovarian cancer cells, CellTiter-Glo viability, 144 h, stronger effect = lower value
[9] = polyglutamine-triggered caspase-3 activation inhibitors, cell-based (AID 1583); details: polyglutamine-induced caspase-3 activation, cell assay; stronger effect = higher value;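 tested at 10 µM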
[10] = hESC survival regulators, cell-based (AID 493140; call rule not given here;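 further: cells exposed to compounds for four days before counting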); details: human embryonic stem cell survival screen; stronger effect = higher value
[11] = stimulators of insulin release from INS-1E, primary screen, cell-based, 5 mM glucose, NPC library (AID 1117329;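 active means compound raises insulin release from rat beta cells at 5 mM glucose, no numeric limit stated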); details: rat INS-1E insulin secretion, at 10 µM, stronger effect = higher value
[12] = inhibition of endothelial tube formation, primary screen, imaging, VEGF stimulated, CD31 staining, tube area, NPC library (AID 1117340;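 active means compound that reduces growth-factor-driven endothelial tube area in a mixed cell culture, no cutoff stated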); details: VEGF-stimulated ADSC/ECFC co-culture, at 10 µM, stronger effect = higher value
[13] = glucagon-like peptide 1 release enhancers, primary assay, NCI-H716 cell line, NPC library (AID 1117341;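 active means compound raises GLP1 secretion from the human gut endocrine cells, with no numeric limit stated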); details: NCI-H716 cells, at 10 µM, stronger effect = higher value
[14] = molecular target: 6-phosphogluconate dehydrogenase, decarboxylating (Homo sapiens) (UniProt P52209); experiment: 6PGD enzyme inhibitors, primary screen, biochemical, human, recombinant enzyme, NADPH absorbance (AID 1159550;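 active means at least 20% inhibition of 6-phosphogluconate dehydrogenase activity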); details: recombinant 6PGD, NADPH absorbance 341 nm; at 10 µM; stronger effect = higher value
Chain of 6-phosphogluconate dehydrogenase, decarboxylating (Homo sapiens) (P52209 whole entry, looked up): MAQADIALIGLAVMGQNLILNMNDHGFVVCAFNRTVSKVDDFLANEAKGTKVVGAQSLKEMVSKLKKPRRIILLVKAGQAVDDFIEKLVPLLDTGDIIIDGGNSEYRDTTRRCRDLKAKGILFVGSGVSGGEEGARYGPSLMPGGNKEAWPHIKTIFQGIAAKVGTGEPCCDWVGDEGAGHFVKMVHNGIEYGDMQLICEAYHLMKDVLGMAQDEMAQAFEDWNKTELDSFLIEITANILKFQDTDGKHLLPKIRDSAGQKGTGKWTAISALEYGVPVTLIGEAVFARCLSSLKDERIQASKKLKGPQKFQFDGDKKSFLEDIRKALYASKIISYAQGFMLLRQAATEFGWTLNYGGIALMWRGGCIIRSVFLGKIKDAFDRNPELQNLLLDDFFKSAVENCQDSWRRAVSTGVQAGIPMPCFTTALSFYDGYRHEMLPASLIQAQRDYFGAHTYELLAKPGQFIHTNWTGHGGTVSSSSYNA

[15] = modulation of C. elegans fzo-1 (AID 1259413; call rule not given here;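 further: fzo-1 mutant C. elegans worms in liquid wells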); details: C. elegans fzo-1 modulator screen, mean read-out; stronger effect = higher value
[16] = differential killing of epithelial or mesenchymal cells, primary screen, imaging, PC-3E GFP, TEM4-18 mCherry, co-culture (AID 1345086;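 active means compounds killing one labelled cell type while sparing the other, by normalised counts and ratio limits, not self-fluorescent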;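 further: cells exposed to compound for 72 h before imaging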;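 on red/green cell ratio (normalised): normalised mesenchymal count divided by normalised epithelial count so high means epithelial killing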); details: imaging cell counts, at 1 µM
[17] = molecular target: NAD(+) hydrolase SARM1 (Homo sapiens) (UniProt Q6SZW1); experiment: SARM1 TIR NADase inhibitors, cell lysate, NAD-Glo luminescence (AID 1508614;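 active means compound whose remaining NAD level is above about 45 nM, limit read from the data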); details: SAM-TIR HEK293T lysate NADase, at 1 µM, stronger effect = higher value
Chain of NAD(+) hydrolase SARM1 (Homo sapiens) (Q6SZW1 whole entry, looked up, the tested form may be a part): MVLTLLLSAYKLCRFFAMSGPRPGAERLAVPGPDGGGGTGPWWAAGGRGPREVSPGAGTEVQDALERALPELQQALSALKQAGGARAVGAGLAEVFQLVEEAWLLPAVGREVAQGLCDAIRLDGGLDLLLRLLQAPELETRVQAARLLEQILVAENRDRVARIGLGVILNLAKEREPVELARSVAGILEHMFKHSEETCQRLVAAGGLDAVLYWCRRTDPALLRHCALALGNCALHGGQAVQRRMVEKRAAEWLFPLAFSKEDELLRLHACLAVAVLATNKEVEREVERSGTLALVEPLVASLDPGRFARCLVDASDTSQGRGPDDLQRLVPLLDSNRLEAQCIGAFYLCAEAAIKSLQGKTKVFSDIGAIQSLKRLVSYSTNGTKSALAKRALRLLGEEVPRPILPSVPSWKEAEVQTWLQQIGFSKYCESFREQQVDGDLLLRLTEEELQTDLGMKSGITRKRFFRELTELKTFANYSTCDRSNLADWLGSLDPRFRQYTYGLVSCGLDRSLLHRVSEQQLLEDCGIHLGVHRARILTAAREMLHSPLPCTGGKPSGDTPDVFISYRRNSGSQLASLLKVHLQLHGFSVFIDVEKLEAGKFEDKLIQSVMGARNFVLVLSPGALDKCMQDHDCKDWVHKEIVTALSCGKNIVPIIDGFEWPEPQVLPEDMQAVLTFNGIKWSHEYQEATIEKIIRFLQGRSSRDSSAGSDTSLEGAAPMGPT

[18] = molecular target: Mitogen-activated protein kinase 7 (Homo sapiens) (UniProt Q13164); experiment: ERK5 transactivation activators in reporter cells, primary screen, cell-based, HTS (AID 1508626;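 active means luciferase signal above three times the same-plate solvent-only control wells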;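 further: luciferase driven by Gal4-ERK5 fusion binding five Gal4 sites before minimal TATA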); details: HeLa Gal4-ERK5 transactivation, 18 h, at 5 µM, stronger effect = higher value
Chain of Mitogen-activated protein kinase 7 (Homo sapiens) (Q13164 whole entry, looked up, the tested form may be a part): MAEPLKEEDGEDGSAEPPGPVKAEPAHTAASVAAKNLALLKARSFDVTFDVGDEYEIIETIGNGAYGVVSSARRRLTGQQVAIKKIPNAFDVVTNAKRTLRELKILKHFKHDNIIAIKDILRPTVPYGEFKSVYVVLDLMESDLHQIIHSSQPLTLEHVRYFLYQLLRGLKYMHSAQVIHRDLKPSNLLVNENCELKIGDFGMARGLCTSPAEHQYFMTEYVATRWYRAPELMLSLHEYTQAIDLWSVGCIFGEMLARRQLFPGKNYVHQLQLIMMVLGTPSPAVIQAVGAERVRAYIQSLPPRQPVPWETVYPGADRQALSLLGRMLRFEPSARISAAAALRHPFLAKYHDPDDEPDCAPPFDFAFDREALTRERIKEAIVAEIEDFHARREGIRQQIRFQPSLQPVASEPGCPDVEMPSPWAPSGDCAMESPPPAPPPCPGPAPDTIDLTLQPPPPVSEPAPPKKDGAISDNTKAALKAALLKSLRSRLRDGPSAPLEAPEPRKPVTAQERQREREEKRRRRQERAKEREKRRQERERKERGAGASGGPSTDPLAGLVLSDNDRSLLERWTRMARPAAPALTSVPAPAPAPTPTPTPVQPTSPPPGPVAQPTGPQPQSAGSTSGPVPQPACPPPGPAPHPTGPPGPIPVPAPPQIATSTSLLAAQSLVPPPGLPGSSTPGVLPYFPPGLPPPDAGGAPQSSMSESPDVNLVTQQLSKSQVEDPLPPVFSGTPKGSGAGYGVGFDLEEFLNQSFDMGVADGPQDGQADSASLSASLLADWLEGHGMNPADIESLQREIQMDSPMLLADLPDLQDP

[19] = MELAS cybrid survival, CellTiter-Glo 48 h, stronger effect = higher value
[20] = Rieske KO mouse fibroblast survival, CellTiter-Glo 72 h

Cc1ccc(-n2nc(C(C)(C)C)cc2NC(=O)Nc2ccc(OCCN3CCOCC3)c3ccccc23)cc1
-0.851: z-score [7, 20]
7%: nuclear beta-catenin stimulation ([1]; stimulation, at 2 µM)
8380: cell count ([6]; measured here: total cells without miR-34 induction)
inactive: nuclear beta-catenin stimulation ([1]; at 10 µM) 13.4% | viability decrease (inhibition) [5] 31% | fold change ([6]; stronger effect = lower value, cell number ratio, induced over uninduced) 0.925 | z-score [7, 19] -0.536 | viability ([8]; at 0.000305 µM, OCI-C5x cells, with rucaparib 10 µM, 100% = cells with rucaparib alone) 105% | viability ([8]; at 0.000305 µM, OCI-C5x cells, without rucaparib) 123% | viability ([8]; at 0.000305 µM, OCI-P5x cells, with rucaparib 20 µM, 100% = cells with rucaparib alone) 112% | viability ([8]; at 0.000305 µM, OCI-P5x cells, without rucaparib) 115% | viability ([8]; at 0.00122 µM, OCI-C5x cells, without rucaparib) 113% | viability ([8]; at 0.00122 µM, OCI-P5x cells, without rucaparib) 104% | viability ([8]; at 0.00488 µM, OCI-C5x cells, with rucaparib 10 µM, 100% = cells with rucaparib alone) 106% | viability ([8]; at 0.00488 µM, OCI-C5x cells, without rucaparib) 116% | viability ([8]; at 0.00488 µM, OCI-P5x cells, without rucaparib) 111% | viability ([8]; at 0.0195 µM, OCI-C5x cells, with rucaparib 10 µM, 100% = cells with rucaparib alone) 105% | viability ([8]; at 0.0195 µM, OCI-C5x cells, without rucaparib) 120% | viability ([8]; at 0.0195 µM, OCI-P5x cells, with rucaparib 20 µM, 100% = cells with rucaparib alone) 101% | viability ([8]; at 0.0195 µM, OCI-P5x cells, without rucaparib) 108% | viability ([8]; at 0.0781 µM, OCI-C5x cells, with rucaparib 10 µM, 100% = cells with rucaparib alone) 100% | viability ([8]; at 0.0781 µM, OCI-C5x cells, without rucaparib) 107% | viability ([8]; at 0.0781 µM, OCI-P5x cells, with rucaparib 20 µM, 100% = cells with rucaparib alone) 108% | viability ([8]; at 0.0781 µM, OCI-P5x cells, without rucaparib) 109% | viability ([8]; at 0.313 µM, OCI-C5x cells, with rucaparib 10 µM, 100% = cells with rucaparib alone) 107% | viability ([8]; at 0.313 µM, OCI-C5x cells, without rucaparib) 114% | viability ([8]; at 0.313 µM, OCI-P5x cells, without rucaparib) 101% | viability ([8]; at 1.25 µM, OCI-C5x cells, with rucaparib 10 µM, 100% = cells with rucaparib alone) 107% | viability ([8]; at 1.25 µM, OCI-C5x cells, without rucaparib) 115% | viability ([8]; at 5 µM, OCI-C5x cells, with rucaparib 10 µM, 100% = cells with rucaparib alone) 117% | viability ([8]; at 5 µM, OCI-C5x cells, without rucaparib) 144%
active: viability decrease [2] 73% | inhibition of viability [3] 66.5% | viability decrease (inhibition) [4] 64.1% | viability ([8]; at 0.00122 µM, OCI-C5x cells, with rucaparib 10 µM, 100% = cells with rucaparib alone) 97.2% | viability ([8]; at 0.00122 µM, OCI-P5x cells, with rucaparib 20 µM, 100% = cells with rucaparib alone) 97.9% | viability ([8]; at 0.00488 µM, OCI-P5x cells, with rucaparib 20 µM, 100% = cells with rucaparib alone) 91.6% | viability ([8]; at 0.313 µM, OCI-P5x cells, with rucaparib 20 µM, 100% = cells with rucaparib alone) 97.2% | viability ([8]; at 1.25 µM, OCI-P5x cells, with rucaparib 20 µM, 100% = cells with rucaparib alone) 96.1% | viability ([8]; at 1.25 µM, OCI-P5x cells, without rucaparib) 95.3% | viability ([8]; at 5 µM, OCI-P5x cells, with rucaparib 20 µM, 100% = cells with rucaparib alone) 96.1% | viability ([8]; at 5 µM, OCI-P5x cells, without rucaparib) 94.8%
0.866: fold change ([6]; measured here: relative caspase fold change +Dox/-Dox)
7750: cell count ([6]; measured here: total cells with miR-34 induction, stronger effect = lower value)

COC(=O)C1=C(C)NC(C)=C(C(=O)OC)C1c1ccccc1[N+](=O)[O-]
active: viability decrease [2] 77.9% | inhibition of viability [3] 58.7% | viability decrease (inhibition) [4] 136% | viability decrease (inhibition) [5] 93.1%
0.9: normalised cell number ([16]; measured here: mesenchymal TEM4-18 mCherry cell survival)
0.0615 and 0.566 and -0.497: z-score [7, 20]
inactive: survival [10] 26.5 | insulin secretion stimulation [11] 11.4% | tube area decrease [12] 1.2% | GLP1 secretion stimulation [13] 4.4% | inhibition [14] -13.6% | mean signal [15] 242 | red/green cell ratio (normalised) ([16]; actives lie on both sides, counts scaled to control wells, 1 = unselective) 0.87 | z-score [7, 19] -0.44 and 1.42 and -0.699 | remaining NAD [17] 10 nM | luciferase signal [18] 52 AU
1.03: normalised cell number ([16]; measured here: epithelial PC-3E GFP cell survival)
28.5%: inhibition [9]
